Screening results: PubChem, National Center for Advancing Translational Sciences (NCATS)
Most compounds without a hit are left out; they make up all but 9% or so of the library.
HPGD inh: qHTS Assay for Inhibitors of HPGD (15-Hydroxyprostaglandin Dehydrogenase); purified HPGD, NADH fluorescence kinetic, PGE2 substrate; Potency, µM, hits mostly inhibitors; 150,000 tested, 4.3% active
Target sequence (P15428 whole entry, looked up): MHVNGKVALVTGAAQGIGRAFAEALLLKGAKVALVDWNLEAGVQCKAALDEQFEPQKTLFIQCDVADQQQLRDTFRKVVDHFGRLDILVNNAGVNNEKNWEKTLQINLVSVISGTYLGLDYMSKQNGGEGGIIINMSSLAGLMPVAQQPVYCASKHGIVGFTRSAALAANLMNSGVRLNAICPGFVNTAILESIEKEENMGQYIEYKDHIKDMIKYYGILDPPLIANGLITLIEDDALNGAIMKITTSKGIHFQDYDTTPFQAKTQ
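20 nM HPGD preincubated 15 min at room temperature with compound in 50 mM Tris-HCl pH 8, 0.01% Tween 20. Started with 1 mM NAD+ and 30 uM prostaglandin E2; NADH fluorescence (360/450 nm) read 5 times over 30-s intervals, last minus first.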
ALDH1A1 inh: qHTS Assay for Inhibitors of Aldehyde Dehydrogenase 1 (ALDH1A1); Aldehyde dehydrogenase 1A1 (Homo sapiens), P00352; Purified ALDH1A1, NADH fluorescence, propionaldehyde substrate; 220,000 tested, 7.3% active; Potency, µM (highest dose often 75.3 µM), actives largely listed as inhibitors
IMPase inh: qHTS Assay for Identifying the Cell-Membrane Permeable IMPase Inhibitors | CHO-M1 cells, IP1 accumulation, HTRF TR-FRET ratio | inhibition (IP1 accumulation), % at 46.1 µM | Inositol monophosphatase 1 (Rattus norvegicus), P97697 | 120,000 tested, under 10 active; active = well fitted curve in the direction sought with a large enough effect in the signal ratio, not every such curve was filed as active; inconclusive = small, poorly fitted or top-dose-only effect, or a change in a side signal; inactive = no such curve, though single readings can be large or run the other way; the % refers to the signal ratio;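 note: cells stimulated with carbachol in lithium chloride buffer; higher means more IMPase inhibition seen as more IP1 and lower FRET ratio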
Target sequence (P97697 whole entry, looked up): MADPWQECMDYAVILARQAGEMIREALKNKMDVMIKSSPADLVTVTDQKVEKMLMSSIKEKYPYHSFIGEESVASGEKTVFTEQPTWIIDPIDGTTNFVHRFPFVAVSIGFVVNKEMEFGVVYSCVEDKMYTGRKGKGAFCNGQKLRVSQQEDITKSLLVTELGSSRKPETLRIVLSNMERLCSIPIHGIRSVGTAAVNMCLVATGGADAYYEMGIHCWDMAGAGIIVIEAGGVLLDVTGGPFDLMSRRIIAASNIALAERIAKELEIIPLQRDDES
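CHO-M1, 2000 cells/well, cultured 16–30 h; cpd up to 46 uM; carbachol (50 uM solution, stimulation buffer w/ 50 mM LiCl, pH 7.4), 30 min 37C; IP-One TR-FRET, 10 min RT; Ex 320/Em 665, 620; Hill-fit AC50.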
Of the large screens only hits and unclear results are named; the others gave an inactive call. Unless noted, calls come from the whole dose curve; as a rule, active = well fitted inhibition curve with a large enough effect (not every such curve was filed as active); inconclusive = small, poorly fitted or top-dose-only effect, or another doubt; inactive = no such curve, though single readings can be large or run the other way.

COc1cccc(NC(=O)C2C3CCC4C(CCC32)C4(Cl)Cl)c1 (stereo not drawn)	ALDH1A1 inh 7.9µM (no result: IMPase inh)
COc1ccc(OC)c(NC(=O)NCCc2cccc(Cl)c2)c1	none (no result: HPGD inh, IMPase inh)
COc1cccc(N2C(=O)C(CC(=O)Nc3ccc(F)cc3)N(C3CCCCC3)C2=O)c1 (stereo not drawn)	none
CC1(C)Cn2c(nnc2-c2ccccc2)S1	HPGD inh 16µM
CCN(CC(=O)NC(c1ccccc1)c1ccccc1)Cc1nc2ccccc2c(=O)[nH]1	ALDH1A1 inh 18µM
Cc1sc2ncnc(Sc3ccccc3C(=O)Nc3ccccc3Cl)c2c1C	ALDH1A1 inh inconclusive, IMPase inh inconclusive
COc1ccc(Nc2nc3ccccc3nc2NS(=O)(=O)c2ccc(Cl)cc2)cc1OC	none (no result: HPGD inh, ALDH1A1 inh)
CC(=O)Nc1cccc(Oc2ccc(-c3noc(C)n3)cc2)c1	none
O=c1c([N+](=O)[O-])c(N2CCCC2)c2ccccc2n1-c1ccccc1	none (no result: HPGD inh, IMPase inh)
COCCCN=C1NN=C(c2cc(C)n(Cc3ccco3)c2C)CS1	none (no result: IMPase inh)
O=c1[nH]c(CN2CCCCC2)nc2ccccc12	none
N/C(=N\OC(=O)CCC1CCCC1)c1cccnc1	ALDH1A1 inh inconclusive
O=C1c2cccc(OCC(=O)N3CCCc4ccccc43)c2CCN1Cc1ccc(Br)cc1	ALDH1A1 inh 7.9µM
COc1ccc(N2CCN(Cc3cc(=O)oc4cc(-c5ccccc5)c(O)cc34)CC2)cc1	none
O=C(CN1CCN(Cc2ccccc2Cl)C1=O)NCc1ccco1	none
O=C(CNC(=O)Cc1ccccc1)NCC(=O)OCC(=O)c1ccc(Cl)cc1	none
CSc1nsc(SCC(=O)Nc2nc3ccc(C)cc3s2)n1	ALDH1A1 inh 40µM
COc1cc(OC)cc(-c2nnc(SCC(=O)N(C(C)C)C(C)C)o2)c1	none
CCc1nnc(NC(=O)CSc2nc(-c3ccccc3)cc(-c3ccc(OC)cc3)c2C#N)s1	HPGD inh inconclusive (no result: IMPase inh)
CN1CCN(c2ncncc2-c2ccccc2Cl)CC1	none (no result: HPGD inh, IMPase inh)
Cc1cc(NC(=O)CCC(=O)N(c2ccccc2)C(C(=O)NC2CCCC2)c2ccccc2)no1 (stereo not drawn)	ALDH1A1 inh 25µM
CCCOc1ccc(C(=O)OCCN(CC)CC)cc1N	none
O=C1CC[C@@H](CN(Cc2ccccn2)Cc2nc(Cc3cccc(C(F)(F)F)c3)no2)N1	none (no result: HPGD inh, IMPase inh)
COc1ccccc1N1CSC2=C(C#N)C(c3ccc(SC)cc3)CC(=O)N2C1 (stereo not drawn)	HPGD inh 8.9µM, ALDH1A1 inh 8.9µM
CC1CCc2nc(NC(=O)CN3CCN(Cc4ccc5c(c4)OCO5)CC3)sc2C1 (stereo not drawn)	ALDH1A1 inh 14µM
COC(=O)c1ccccc1NC(=S)NC(=O)COc1ccccc1	ALDH1A1 inh inconclusive
O=C(O)c1cccc(S(=O)(=O)NCc2cccs2)c1	none
C[C@@H]1O[C@H]2C3=C(C(=O)[C@H]4O[C@@H]4[C@H]3O)[C@@H]1[C@@H]1[C@@H](C)OC=C3[C@H](O)[C@H]4O[C@@H]4/C(=N\OCc4ccccc4)[C@]312	none (no result: HPGD inh, IMPase inh)
O=C(COC(=O)c1ccc[nH]c1=O)c1ccc(Cl)s1	none
Fc1ccc2c(c1)C1C=CCC1C(c1cc3c(cc1Br)OCO3)N2 (stereo not drawn)	none
CCOC(=O)CSc1nnc(-c2ccco2)n1-c1ccc(C)cc1	none
CCCCSc1nc(C)cc(C)c1S(=O)(=O)c1ccccc1C	ALDH1A1 inh inconclusive
O=C(CCNc1ccc(F)cc1)c1ccco1	ALDH1A1 inh 1.4µM
N#CCCSc1ncnc2c1oc1ccccc12	ALDH1A1 inh inconclusive, IMPase inh inconclusive
C/C(=N\NC(=O)CCCNc1cccc(C)c1)c1ccncc1	none (no result: HPGD inh, IMPase inh)
Cc1ccc(OC(=O)CCC(=O)NC(C)c2ccccc2)cc1 (stereo not drawn)	ALDH1A1 inh inconclusive (no result: IMPase inh)
CCC1=C(OC(=O)N(CC)CC)N2C(=O)OC(=NCC3CC3)[C@]2(Cc2ccccc2)[C@H]2C1=CC[C@H]1C(=O)N(CC)C(=O)[C@H]12	none (no result: IMPase inh)
CCOC(=O)c1c(NC(=O)CSc2nc3ccccc3o2)sc(C)c1C	none
COc1cccc2c(=O)c(C(=O)NCc3cccs3)c[nH]c12	HPGD inh inconclusive, ALDH1A1 inh inconclusive
CCOC(=O)NC(=O)/C(C#N)=C\NNc1ncc(C(F)(F)F)cc1Cl	none (no result: HPGD inh, IMPase inh)
CC(C)=CCC1(CC=C(C)C)C(=O)C(C(=O)c2ccccc2)=C2OC(C)(C)CCC2(CC=C(C)C)C1=O (stereo not drawn)	none (no result: HPGD inh, IMPase inh)
Cc1csc(N/N=C\c2cccnc2)n1	ALDH1A1 inh 11µM (no result: HPGD inh, IMPase inh)
CC1=C(C(=O)c2ccccc2)C(c2cccc([N+](=O)[O-])c2)NC(=S)N1 (stereo not drawn)	ALDH1A1 inh 1.1µM (no result: HPGD inh, IMPase inh)
COCCCN1C(=O)c2ccc(C(=O)NCc3ccco3)cc2C1=O	ALDH1A1 inh 12.6µM
Cn1nnnc1SCC1=C(C(=O)O)N2C(=O)C(NC(=O)C3CC3c3ccccc3)C2SC1 (stereo not drawn)	ALDH1A1 inh 10µM (no result: HPGD inh, IMPase inh)
Cc1c(C(=O)c2ccc(Cl)c([N+](=O)[O-])c2)c2ccccn2c1CCC#N	ALDH1A1 inh inconclusive (no result: IMPase inh)
Cc1cc([N+](=O)[O-])nn1CCCC(=O)Nc1cccc(Cl)c1Cl	none (no result: HPGD inh, IMPase inh)
CCc1nc(SCC(=O)N2CCN(c3ccccc3)CC2)c2c(=O)n(C)c(=O)n(C)c2n1	none (no result: HPGD inh, IMPase inh)
O=C(/C=C1\NC2(CCCC2)Cc2ccccc21)C(=O)N/N=C/c1ccccc1O	ALDH1A1 inh 4.5µM (no result: IMPase inh)
Cc1nc2ccccn2c1C(=O)NN	ALDH1A1 inh 2.2µM (no result: HPGD inh)
CN(C)c1ncc2nc(-c3cccc(C#N)c3)c(=O)n(C)c2n1	none (no result: HPGD inh, IMPase inh)
Cn1nnnc1NCc1cccc(Cl)c1Cl	none (no result: HPGD inh, IMPase inh)
NC(=O)c1cc[n+](CC(=O)c2ccc(NC(=O)c3ccccc3)cc2)cc1	ALDH1A1 inh 4.47µM (no result: HPGD inh, IMPase inh)
N#CC1=C(N)Oc2cc(O)ccc2C1c1cccnc1 (stereo not drawn)	none (no result: HPGD inh, IMPase inh)
CC(C)[C@]1(Cl)CC[C@@H]2[C@]3(C)CCC[C@@](C)(C(=O)O)[C@H]3C[C@H](Cl)[C@@]2(Cl)[C@H]1Cl	none (no result: IMPase inh)
O=C1C2C3C=CC(C3)C2C(=O)N1Cc1ccccc1 (stereo not drawn)	ALDH1A1 inh inconclusive
COc1ccc(NC(=O)N2CC[C@@]3(CCCN(C(=O)c4ccncc4)C3)C2)cc1	none (no result: IMPase inh)
O=C(CSc1nnnn1-c1ccccc1)Nc1ncc2c(n1)CC(c1ccco1)CC2=O (stereo not drawn)	ALDH1A1 inh 5µM
CCN(C(=O)Nc1ccccc1)c1ccccc1	none (no result: IMPase inh)
CCOc1ccc2nc(SCc3ccc(C(=O)OC)o3)[nH]c2c1	none
O=C(CN1CCCC1)Nc1ccc([N+](=O)[O-])cc1	none (no result: HPGD inh, IMPase inh)
CCOC(=O)C1(C)/C(=N/Nc2ccc(Cl)cc2)C(=O)C(=O)N1c1ccccc1 (stereo not drawn)	HPGD inh inconclusive, ALDH1A1 inh inconclusive
CCN1C(=O)c2cccc3c(NC(=O)c4ccc5c(c4)OCCO5)ccc1c23	ALDH1A1 inh inconclusive
O=C(COc1ccccc1)NC(=S)Nc1ccc(Br)cn1	none (no result: HPGD inh, IMPase inh)
COc1ccc(C(CNC(=O)c2ccc(S(=O)(=O)N(C)C)cc2)N2CCCC2)cc1 (stereo not drawn)	ALDH1A1 inh 4.47µM (no result: HPGD inh, IMPase inh)
CCN(CC)c1ccc(NC(=S)Nc2ccc(F)cc2)cc1	ALDH1A1 inh 11µM (no result: HPGD inh, IMPase inh)
COc1ccc(CC(=O)NCc2n[nH]c(=S)n2-c2ccccc2OC)cc1	none (no result: HPGD inh, IMPase inh)
CC(C(=O)NC1C(=O)N2C(C(=O)O)=C(CSc3nnnn3C)CSC12)n1cc(Br)cn1 (stereo not drawn)	ALDH1A1 inh 15µM (no result: HPGD inh, IMPase inh)
CC1(Br)C2CCCC1C2S(=O)(=O)c1ccccc1 (stereo not drawn)	ALDH1A1 inh inconclusive
